# Experimental data as given in PubChem BioAssay (NCATS).
# Records with an inconclusive call do not appear. Entries that show only a call come without a potency. Values without a mark were called inactive. The source made the active and inactive calls. Calls come from the whole dose curve; as a rule, active = well fitted inhibition curve with a large enough effect; inconclusive = small, poorly fitted or top-dose-only effect; inactive = flat fitted curve, though single readings scatter.
# Key:
# [1] = qHTS profiling for inhibitors of Plasmodium falciparum proliferation (AID 504749); for all read-outs here: nearly all actives have a fitted effect of over 60% in size; settings: P. falciparum in erythrocytes, SYBR Green DNA, 72 h; for activity, negative = inhibition: at 28.7 µM (top of the series)
# Procedure, shortened: (§1)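 SYBR Green fluorescence (ex 485 nm, em 535 nm) reports parasite DNA after 72 h compound exposure of infected red cells at 0.3% parasitemia, 2.5% hematocrit; signal normalized to 0.29 uM artemisinin and vehicle wells.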
# AA1029 = assay: as above; settings: P. falciparum in erythrocytes, SYBR Green DNA, 72 h; series mostly up to 28.7 µM
# Procedure, shortened: as §1
# AS120 = assay: as above; settings: P. falciparum in erythrocytes, SYBR Green DNA, 72 h; series mostly up to 28.7 µM
# Procedure, shortened: as §1
# ATS189 = assay: as above; settings: P. falciparum in erythrocytes, SYBR Green DNA, 72 h; series mostly up to 28.7 µM
# Procedure, shortened: as §1
# ATS95 = assay: as above; settings: P. falciparum in erythrocytes, SYBR Green DNA, 72 h; series mostly up to 28.7 µM
# Procedure, shortened: as §1
# C2A = assay: as above; settings: P. falciparum in erythrocytes, SYBR Green DNA, 72 h; series mostly up to 28.7 µM
# Procedure, shortened: as §1
# 3D7 = assay: as above; settings: P. falciparum in erythrocytes, SYBR Green DNA, 72 h; series mostly up to 28.7 µM
# Procedure, shortened: as §1
# 7G8 = assay: as above; settings: P. falciparum in erythrocytes, SYBR Green DNA, 72 h; series mostly up to 28.7 µM
# Procedure, shortened: as §1
# Potency is the fitted concentration of half-maximal effect.
Structure (SMILES),"activity, negative = inhibition ([1]; parasite line A) [%]","activity, negative = inhibition ([1]; parasite line B) [%]",Potency (AA1029),Potency (AS120),Potency (ATS189),Potency (ATS95),Potency (C2A),Potency (3D7),Potency (7G8),Potency ([1]; parasite line B),Potency ([1]; parasite line A)
c1ccc2c(c1)OCC(C1=NCCN1)O2 (stereo not given),-17.7,-17.9,inactive,inactive,inactive,inactive,inactive,–,–,–,–
C#CCOC(C(=O)OCCN(C)C)(c1ccccc1)c1ccccc1,-0.224,7.7,–,inactive,inactive,inactive,inactive,inactive,10 µM (active),–,–
C[C@]12C/C(=C/O)C(=O)C[C@@H]1CC[C@@H]1[C@@H]2CC[C@@]2(C)[C@H]1CC[C@]2(C)O,-16.2,–,inactive,inactive,inactive,inactive,inactive,inactive,–,–,–
CC(C)(C)CC(C)(C)c1ccc(O)cc1,-18.1,–,inactive,–,inactive,inactive,inactive,inactive,12.6 µM (active),–,–
CCN(CC)CCN1C(=O)CN=C(c2ccccc2F)c2cc(Cl)ccc21,-1.62,-4.36,–,inactive,–,–,inactive,inactive,–,–,–
CC(C)=CC1C(C(=O)OCc2cccc(Oc3ccccc3)c2)C1(C)C (stereo not given),-11.7,-17.5,inactive,inactive,inactive,inactive,inactive,inactive,12.6 µM (active),–,–
CCCC1CCCCN1 (stereo not given),5.52,3.92,inactive,inactive,inactive,inactive,inactive,inactive,inactive,–,–
CC(C)(C)NCC(O)c1cc(Cl)c(N)c(Cl)c1 (stereo not given),-4.99,–,–,–,–,–,inactive,inactive,7.94 µM (active),–,–
Oc1ccccc1-c1ccccc1,-2.25,-2.09,inactive,inactive,inactive,inactive,inactive,inactive,inactive,–,–
O=C(NC(O)C(Cl)(Cl)Cl)NC(O)C(Cl)(Cl)Cl (stereo not given),-1.71,6.79,inactive,inactive,inactive,inactive,inactive,inactive,inactive,–,–
O=C1NCN(c2ccccc2)C12CCN(CC1COc3ccccc3O1)CC2 (stereo not given),-17.5,5.67,inactive,inactive,inactive,inactive,inactive,inactive,12.6 µM (active),–,–
CC[C@@H](CO)NC(=O)[C@@H]1C=C2c3cccc4[nH]cc(c34)C[C@H]2N(C)C1,17.2,1.58,inactive,inactive,inactive,inactive,inactive,inactive,–,–,–
COc1ccc(C(CN(C)C)C2(O)CCCCC2)cc1 (stereo not given),4.2,-12.5,inactive,inactive,inactive,inactive,inactive,inactive,inactive,–,–
CCN(CC)CCOC(=O)C(O)(c1ccccc1)c1ccccc1,9.85,-20.6,inactive,inactive,inactive,inactive,inactive,inactive,inactive,–,–
COc1ccccc1N1CCNCC1,-0.986,0.847,inactive,inactive,inactive,inactive,inactive,inactive,inactive,–,–
CC(C)NCC(O)c1ccccc1Cl (stereo not given),–,–,4.47 µM (active),12.6 µM (active),–,11.2 µM (active),–,–,4.47 µM (active),11.2 µM (active),–
Cc1ncc(CNC(=O)N(CCCl)N=O)c(N)n1,6.89,3.28,inactive,inactive,inactive,inactive,inactive,inactive,inactive,–,–
O=c1[nH]c2ccccc2n1C1CCN(CCCC(c2ccc(F)cc2)c2ccc(F)cc2)CC1,–,-29.2,inactive,–,inactive,inactive,inactive,15.8 µM (active),–,–,–
CC(C)(N)Cc1ccc(Cl)cc1,-1.24,1.12,–,inactive,–,–,inactive,inactive,–,–,–
c1ccc2c(c1)Nc1ccccc1S2,–,–,–,inactive,–,–,–,4.47 µM (active),–,–,–
Cc1cccc(C)c1NC1=NCCCS1,-16.9,-6.65,–,–,–,–,inactive,inactive,11.2 µM (active),–,–
Cc1ccc(S(=O)(=O)N[C@@H](CCCCN)C(=O)CCl)cc1,–,–,10 µM (active),11.2 µM (active),–,–,11.2 µM (active),–,8.91 µM (active),–,7.08 µM (active)
FC(F)(F)c1cccc(C2=CCN(CCc3ccc4ccccc4c3)CC2)c1,-13.7,-28.6,inactive,inactive,inactive,inactive,inactive,inactive,inactive,–,–
CN1C[C@H](CNC(=O)OCc2ccccc2)C[C@@H]2c3cccc4c3c(cn4C)C[C@H]21,–,–,6.31 µM (active),10 µM (active),10 µM (active),11.2 µM (active),8.91 µM (active),–,5.01 µM (active),–,7.08 µM (active)
CCN(C(C)=O)c1cccc(-c2ccnc3c(C#N)cnn23)c1,6.76,2.02,inactive,inactive,inactive,inactive,inactive,inactive,inactive,–,–
c1ccc(C2CC2)c(OCC2=NCCN2)c1,6.76,4.47,inactive,inactive,inactive,inactive,inactive,inactive,–,–,–
OCCOc1ccccc1,10.1,6.31,inactive,inactive,inactive,inactive,inactive,inactive,inactive,–,–
Oc1ccc(Cl)cc1Cc1ccccc1,-17.6,–,–,8.91 µM (active),–,–,inactive,–,2 µM (active),–,–
CCC1(C2=NCCN2)Cc2ccccc2O1 (stereo not given),5.76,6.35,11.2 µM (active),–,7.94 µM (active),8.91 µM (active),–,inactive,–,–,–
Clc1cccc(N2CCNCC2)c1,9.32,8.49,inactive,inactive,inactive,inactive,inactive,inactive,–,–,–
